Source: the supplement of paper PMC3334620
The full ranking holds about 33,000 sequences; the median of “E-score (-0.5 to 0.5)” is about -0.013, and the highest 2% start at about 0.3. The sample as a whole holds a higher share of the highest values than the screen did.

target: T1, Msn1 (UniProt P22148); assay: PBM E-score (8-mer binding enrichment) (E-score (-0.5 to 0.5)); higher = stronger / more preferred TF binding; conditions: protein concentration: 200 nM; construct: GST-full length
T1 sequence: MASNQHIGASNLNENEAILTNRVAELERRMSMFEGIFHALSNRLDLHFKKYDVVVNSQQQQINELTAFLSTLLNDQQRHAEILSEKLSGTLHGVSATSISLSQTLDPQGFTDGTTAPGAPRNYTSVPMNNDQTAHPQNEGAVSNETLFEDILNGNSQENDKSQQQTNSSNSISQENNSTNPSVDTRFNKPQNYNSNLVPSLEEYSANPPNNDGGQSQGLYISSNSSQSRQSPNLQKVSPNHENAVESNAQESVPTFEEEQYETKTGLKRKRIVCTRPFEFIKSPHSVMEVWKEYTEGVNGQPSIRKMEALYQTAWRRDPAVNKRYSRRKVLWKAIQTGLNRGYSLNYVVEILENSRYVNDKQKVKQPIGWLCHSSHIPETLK
Method: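 Universal 'all 10-mer' protein binding microarrays (Agilent AMADID 015681) probed with GST-tagged S. cerevisiae TFs (full-length or DBD) made by in vitro transcription/translation (PURExpress), about 100-200 nM. Bound TF was detected with fluorescent anti-GST. Each ungapped 8-mer (which stands for itself and its reverse complement) is scored by the PBM enrichment score (E-score), a modified Wilcoxon-Mann-Whitney statistic from -0.5 to +0.5, computed with the Universal PBM Analysis Suite. Scale: above 0.35 generally sequence-specific binding.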

Sequence	PBM E-score
ACACTTGG	-0.0164
GGTCCTAA	0.18
CCAAAGTA	-0.0844
ATCTGTCC	0.387
ACTGTCCG	0.183
ATACATAT	0.264
CGGCTTAC	0.051
GCCTTCCA	-0.367
ACAAAGTC	0.236
AAGACAAT	0.409
ATTCGTCC	0.323
CACAAGAA	0.105
CCAATTCC	0.0443
AAGGCCAA	-0.2
GACAAGAA	0.374
ACGGACGA	0.0949
ATATATTC	0.163
GCTTCTAC	-0.0502
CCTTTGCC	-0.104
GTGACAAC	0.139
CGCGACAA	0.304
GTGTCTAA	0.192
CCTTTTAC	0.0837
CCTTTGTA	0.163

Sequence	PBM E-score
CTGACATA	0.269
GTAGGAGA	-0.204
GAGCCGCC	-0.217
AGGGGACA	0.386
CCGGACAA	0.452
AAATGGAC	0.338
AACAAGCC	0.0265
TATGGTGA	-0.0581
ACCGTCGT	0.142
ACCGACAA	0.268
CCGACAAA	0.42
CTCGACAG	-0.14
CATAGACG	0.194
AAATGTCA	0.456
CCGGCTCC	-0.269
TCGGGACA	0.456
CTGTCTAA	0.111
AAAGACTT	0.0779
GCAGTAGC	-0.289
CCGTGTCG	0.00655
GCTTTCCC	0.00071
AAAAGTAT	0.17
CTGGGGTC	-0.217
ATGTCTGG	0.323

Sequence	PBM E-score
CCTGGACC	0.0101
AGTGGACA	0.389
ATTGTGTG	-0.0187
CCGCTCGA	-0.143
TATGTCCA	0.465
TTCCAAAA	0.192
AATGTCAT	0.46
AACGACAG	-0.0454
ATGCAGGC	-0.112
GATTCCGC	0.0634
ACGGCCGT	-0.204
CGATGAGC	-0.17
AAGTGTCT	0.257
CCCGACAC	-0.0956
ATCCGAAA	0.057
GAGAGTTA	-0.0018
AATTGTAT	0.155
TGAGGCCA	-0.117
CCGTGAGG	-0.283
AAGACAAG	0.343
AACCACGT	-0.0931
ATCCTTAA	-0.126
CACCCGTG	-0.213
TCGGGAGA	0.014

Sequence	PBM E-score
CTTGTCCC	0.47
ACTAACGC	-0.108
ATACAAAT	0.335
CTGTCACC	-0.0649
CGTTGTTC	0.0573
CCAAGGAC	0.16
ATGTCAAG	0.217
ACTTCGCT	-0.0222
ACGTCGCG	0.138
AAGGACCC	-0.0634
GAATGTAC	0.342
AACAAGTC	0.103
ACTCGAAG	-0.168
CTTGGACC	-0.163
GCGTGTCC	0.431
CGCTATGC	-0.215
CCCATGTA	0.0749
ACCCTGAG	-0.0157
TGTCTCAA	0.384
CCGGGATA	0.101
CCCTCTTC	-0.288
CAATTGTC	0.445
ACACATCC	0.0829
CCCTTCAA	-0.185
